Measured values: PubChem BioAssay (NCATS)
“And” between values parts separate entries of the source, which are not always exact repeats. Equal entries are not always repeated. Inconclusive results are not listed. A call without a number means that no potency is given here. The source made the active and inactive calls. Unless noted, calls follow the shape of the dose curve; as a rule, active = well fitted curve in the direction sought with a large enough effect; inconclusive = small, poorly fitted or top-dose-only effect, or another doubt; inactive = no such curve, though single readings can be large; an effect the other way counts as inactive or inconclusive.

Key:
[1] = molecular target: Calcium and integrin-binding protein 1 (Homo sapiens) (UniProt Q99828); assay: Primary qHTS for Identification of Calcium Integrin Binding Protein 1 (CIB1) Competitor (AID 1508620);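 also: GST tagged CIB1 binding a fluorescein labelled alphaIIb integrin peptide tracer; top concentration of the series differs between compounds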
How it was run: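 CIB1-GST (1 uM final) and compound incubated 15 min at room temperature before adding FITC-alphaIIb peptide tracer (100 nM final). Competition for binding read by fluorescence polarization (ex 480, em 540) after another 15 min at room temperature.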

[2] = Primary qHTS for small molecule stabilizers of the endoplasmic reticulum resident proteome: Secreted ER Calcium Modulated Protein (SERCaMP) assay (AID 1508630)
How it was run: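 The SH-SY5Y reporter protocol was run at 3 concentrations up to 38.3 uM (primary) or 11 concentrations (follow-up): 16 h compound, 100 nM thapsigargin for 4 h, then extracellular luciferase luminescence.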

[3] = A High-Content qHTS Against Drug Library for the Identification of Small Molecules that Inhibit DYT1 Early Onset Primary Dystonia-Associated Cell Pathology (AID 1645839; calls by dose curve; also: series mostly up to about 46 µM)
How it was run: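 High-content imaging quantified EGFP-TorsinA mislocalization in HEK293-derived cells inducibly expressing DYT1 mutant torsinA, after 48 h exposure to compound given together with tetracycline induction. Cell count served as a toxicity channel alongside %pathology.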

[4] = molecular target: Cytochrome P450 2C9 (Homo sapiens) (UniProt P11712); assay: Cytochrome P450 family 2 subfamily C member 9 (CYP2C9) small molecule antagonists: luciferase biochemical (cell-free) qHTS assay (AID 1645842; active = well fitted curve in the direction sought with a large enough effect in the repeat runs; an effect the other way counts as inactive or inconclusive; also: nearly all actives have a fitted effect of over 55% in size; also: potency is read from the fitted curve at half-maximal effect)
How it was run: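 P450-Glo CYP2C9 system: proluciferin substrate with enzyme in mix containing 0.4% BSA, 10 min at room temperature, then NADPH regeneration solution added and incubated 1 h at 37C. Detection reagent stopped reaction; luminescence read after 20 min as RLU.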

[5] = molecular target: Cytochrome P450 2D6 (Homo sapiens) (UniProt P10635); assay: Cytochrome P450 family 2 subfamily D member 6 (CYP2D6) small molecule antagonists: luciferase biochemical (cell-free) qHTS assay (AID 1645840; active = well fitted curve in the direction sought with a large enough effect in the repeat runs; an effect the other way counts as inactive or inconclusive; also: nearly all actives have a fitted effect of over 55% in size; also: potency is read from the fitted curve at half-maximal effect)
How it was run: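 P450-Glo CYP2D6 system: proluciferin substrate converted by enzyme to luciferin, read by luminescence proportional to activity. Enzyme-substrate mix with compound 10 min at room temperature, then NADPH regeneration 1 h before detection reagent.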

[6] = molecular target: Cytochrome P450 3A4 (Homo sapiens) (UniProt P08684); assay: Cytochrome P450 family 3 subfamily A member 4 (CYP3A4) small molecule antagonists: luciferase qHTS assay (AID 1645841; active = well fitted curve in the direction sought with a large enough effect in the repeat runs; an effect the other way counts as inactive or inconclusive; also: nearly all actives have a fitted effect of over 45% in size)
How it was run: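 Luminescent CYP3A4 activity readout: compounds plus enzyme-substrate mix 10 min at room temperature, reaction started with NADPH regenerating system for 1 h, stopped with detection reagent, read after 20 min. Ketoconazole served as control.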

Sequence of Cytochrome P450 2D6 (Homo sapiens) (P10635 whole entry, looked up): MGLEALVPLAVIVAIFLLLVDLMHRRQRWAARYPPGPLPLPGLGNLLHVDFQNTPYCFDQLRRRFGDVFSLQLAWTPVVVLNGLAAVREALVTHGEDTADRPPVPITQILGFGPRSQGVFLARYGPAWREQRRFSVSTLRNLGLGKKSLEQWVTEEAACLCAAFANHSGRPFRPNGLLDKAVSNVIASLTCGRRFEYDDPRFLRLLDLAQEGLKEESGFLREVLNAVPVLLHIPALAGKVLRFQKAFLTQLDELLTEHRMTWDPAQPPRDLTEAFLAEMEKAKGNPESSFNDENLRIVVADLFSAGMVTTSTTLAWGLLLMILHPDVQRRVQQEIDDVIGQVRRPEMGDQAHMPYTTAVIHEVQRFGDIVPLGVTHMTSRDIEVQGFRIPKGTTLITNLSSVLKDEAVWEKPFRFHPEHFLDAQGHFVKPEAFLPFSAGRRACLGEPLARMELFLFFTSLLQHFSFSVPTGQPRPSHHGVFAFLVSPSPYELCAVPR
Sequence of Cytochrome P450 2C9 (Homo sapiens) (P11712 whole entry, looked up): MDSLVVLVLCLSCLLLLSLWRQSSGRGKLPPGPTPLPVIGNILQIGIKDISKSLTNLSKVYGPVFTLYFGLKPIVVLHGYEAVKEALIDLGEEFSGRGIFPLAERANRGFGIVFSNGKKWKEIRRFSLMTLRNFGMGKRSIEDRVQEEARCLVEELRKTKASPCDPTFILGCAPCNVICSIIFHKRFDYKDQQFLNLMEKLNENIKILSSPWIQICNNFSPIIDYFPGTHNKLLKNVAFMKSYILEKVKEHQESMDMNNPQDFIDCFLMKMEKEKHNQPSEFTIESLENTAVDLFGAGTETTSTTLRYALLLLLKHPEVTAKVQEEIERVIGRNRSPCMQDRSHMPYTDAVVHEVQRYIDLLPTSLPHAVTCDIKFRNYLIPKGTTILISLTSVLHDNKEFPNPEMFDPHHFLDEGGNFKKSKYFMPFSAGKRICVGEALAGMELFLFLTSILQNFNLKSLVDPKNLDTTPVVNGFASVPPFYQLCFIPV
Sequence of Calcium and integrin-binding protein 1 (Homo sapiens) (Q99828 whole entry, looked up): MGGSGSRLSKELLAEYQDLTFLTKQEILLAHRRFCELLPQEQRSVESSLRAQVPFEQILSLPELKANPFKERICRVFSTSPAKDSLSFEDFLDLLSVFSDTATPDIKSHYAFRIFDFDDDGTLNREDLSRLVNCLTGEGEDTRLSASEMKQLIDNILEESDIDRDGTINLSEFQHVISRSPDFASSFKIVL
Sequence of Cytochrome P450 3A4 (Homo sapiens) (P08684 whole entry, looked up): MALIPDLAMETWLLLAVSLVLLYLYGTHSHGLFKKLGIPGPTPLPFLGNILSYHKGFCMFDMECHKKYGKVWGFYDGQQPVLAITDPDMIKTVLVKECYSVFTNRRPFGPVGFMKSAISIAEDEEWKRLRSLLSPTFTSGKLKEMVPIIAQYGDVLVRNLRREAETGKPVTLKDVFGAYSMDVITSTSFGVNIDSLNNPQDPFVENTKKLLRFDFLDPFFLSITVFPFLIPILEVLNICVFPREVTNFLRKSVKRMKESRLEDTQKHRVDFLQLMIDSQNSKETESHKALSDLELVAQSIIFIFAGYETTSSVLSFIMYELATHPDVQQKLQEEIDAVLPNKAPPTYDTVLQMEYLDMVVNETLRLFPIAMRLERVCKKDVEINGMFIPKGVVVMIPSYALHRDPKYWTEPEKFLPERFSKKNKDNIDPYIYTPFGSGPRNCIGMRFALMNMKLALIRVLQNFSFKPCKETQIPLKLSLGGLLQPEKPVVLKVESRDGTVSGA

Compound | outcome [1] | Potency [2] | Potency [3] | Potency [4] | Potency [5] | outcome [6]
CS(=O)(=O)c1ccc([C@@H](O)[C@@H](CO)NC(=O)C(Cl)Cl)cc1 | inactive | inactive | inactive | inactive | – | –
Clc1ccccc1CN1CCc2sccc2C1 | – | inactive | inactive | – | – | –
CN(C)CCc1c[nH]c2ccc(C[C@H]3COC(=O)N3)cc12 | inactive | – | inactive | inactive | inactive | –
CN(CCOc1ccc(CC2SC(=O)NC2=O)cc1)c1ccccn1 (stereo not drawn) | inactive | inactive | inactive | inactive | – | –
CCN(CC)CC#CCOC(=O)C(O)(c1ccccc1)C1CCCCC1 (stereo not drawn) | – | inactive | – | 7.56 µM (active) | 3.01 µM (active) | –
CC1(C)[C@H](C(=O)O)N2C(=O)C[C@H]2S1(=O)=O | inactive | – | inactive | inactive | inactive | –
C[C@@H](NCCCc1cccc(C(F)(F)F)c1)c1cccc2ccccc12 | inactive | inactive | – | – | 30.9 nM (active) and 19 nM (active) | –
O=C(O)c1ccc(-n2nc(-c3ccccc3O)nc2-c2ccccc2O)cc1 | inactive | inactive | – | – | inactive | inactive
